The whole screen tested about 13,000 compounds, of which about 3,200 (25%) showed an effect of 50% or more. This is one part of the list.
Test system: P. falciparum stage V gametocytes
Parameters: BacTiter-Glo ATP luminescence viability of purified stage V gametocytes in 384-well plates, per cent inhibition versus DMSO
Settings: 48 h, 5 µM; inhibitor

Compound	% Inhibition
CCC[C@@H]([C@@H](CC(C)C)C(=O)N[C@@H](CCCN=C(N)NS(C)(=O)=O)C(=O)Nc1nccs1)N(O)C=O [TCMDC-138171]	-40.24%
Cc1cccc2[nH]c(-c3cccc(-c4cccc(NC(=O)C5CC(=O)Nc6ccccc65)c4)c3)nc12 (stereo not drawn) [TCMDC-137097]	79.84%
CC[C@H]1CN2CC[C@H]1C[C@H]2[C@H](O)c1cc(-c2ccc(F)cc2C)nc2ccc(OC)cc12 [TCMDC-141197]	26.99%
Cn1nc(C(F)(F)F)c(-c2ccc(Br)cc2)c1NC(=O)Cc1ccccc1F [TCMDC-123792]	91.27%
Cc1ccc(C(NC(=O)Cc2ccccc2)c2ccc3cccnc3c2O)cc1 (stereo not drawn) [TCMDC-125551]	6.84%
Cc1cc(OCCCN=C(N)c2ccc3ccccc3c2)c(C(C)C)cc1Cl [TCMDC-137527]	57.09%
COc1cc(CNCCCCCCNCc2cc(OC)c3ccccc3c2OC)c(OC)c2ccccc12 [TCMDC-137502]	106.1%
O=S(=O)(c1ccccc1)n1ccc2cc(Nc3ncnc4cc(C#C[C@H]5CCCN5)sc34)ccc21 [TCMDC-138913]	83.41%
Cc1ccccc1CNc1noc(-c2sccc2Br)n1 [TCMDC-134183]	-16.29%
Cc1csc2nc(-c3ccccn3)nc(Nc3ccc4ncsc4c3)c12 [TCMDC-138923]	100.3%
CCOC(=O)NCC(=O)Nc1cccc(-c2cccc(-c3nc4ccc(C(F)(F)F)cc4[nH]3)c2)c1 [TCMDC-137047]	-10.81%
O=C(Nc1ccc(-c2nc3ccccc3[nH]2)cc1)C1CCN(Cc2cccc(F)c2F)CC1 [TCMDC-124682]	-38.06%
CN1CCC(Oc2ccc(CN3CC[C@H](NC(=O)c4cc(F)cc(F)c4)C3)c3ccccc23)C1 (stereo partly drawn) [TCMDC-135275]	57.07%
Clc1cccc(Cl)c1CCNCC1CCN(CC2CCCCC2)CC1 [TCMDC-141346]	-12.07%
CCOC(=O)CNC(=O)N1CCN(C(=O)NCC(=O)OCC)CC1 [TCMDC-138998]	-3.887%
COc1cc2ncnc(Nc3ccc(OCc4ccccc4)c(C(F)(F)F)c3)c2cc1OC [TCMDC-131921]	4.607%
CCCCCN1CCCC1CNS(=O)(=O)c1ccc(C(=O)Nc2ccc(C(F)(F)F)cc2)cc1 (stereo not drawn) [TCMDC-133682]	-15.48%
CCOc1ccc(C2CCN(CCCCNC(=O)c3ccc(NC(=O)c4ccc(Cl)cc4)cc3)CC2)c(OCC)c1 [TCMDC-138260]	93.19%
COc1ccc(Cl)cc1S(=O)(=O)Nc1cccc(CCN2CCC(N3CCCCC3)CC2)c1 [TCMDC-134076]	49.77%
CC(=O)Nc1ccc(CN2CCC(NC(=O)c3cc(-c4ccc(N(C)C)cc4)cs3)C2)cc1 (stereo not drawn) [TCMDC-134477]	92.99%
COc1cc2nc(Nc3ccc4c(cnn4Cc4ccccc4)c3)nc(Nc3ccc4c(cnn4Cc4ccccc4)c3)c2cc1OC [TCMDC-138020]	106.8%

Compound	% Inhibition
Cc1cccc(N2C(N)=NC(N)=NC2(C)C)c1C [TCMDC-137926]	11.29%
CC(C)C[C@H]1c2[nH]c3ccc(Cl)cc3c2CCN1C(=O)CCc1ccccc1 [TCMDC-135179]	1.219%
O=C(Nc1ccccc1)N(Cc1cccc(-c2ccc(CNC3CCCC3)cc2)c1)C1CCN(Cc2ccccc2)CC1 [TCMDC-140589]	100.6%
COc1cc2nc(N3CCC(CNC(=O)/C=C/c4cccc(C)c4)CC3)nc(N)c2cc1OC [TCMDC-138156]	-2.985%
O=C(NCCCCCN1CCC(c2c[nH]c3ccccc23)CC1)c1ccc(-c2ccccc2)nc1 [TCMDC-139157]	-73.03%
CCN(CCCN1CCCCC1)c1cc(C)nc(Nc2ccc(C)cc2Br)n1 [TCMDC-132441]	94.55%
COc1c(C2CCN(CCCCNC(=O)c3ccc(-c4ccc(C#N)cc4)nc3)CC2)ccc2c1CCCC2 [TCMDC-134688]	-0.6168%
CN1CCN(C(C(=O)NCc2cc(Cl)cc(Cl)c2)c2ccccc2-c2ccsc2)CC1 (stereo not drawn) [TCMDC-135388]	68.05%
CCCN1CCN(Cc2ccc(C(=O)Nc3ccc(Cl)cc3)cc2)CC1 [TCMDC-136387]	3.347%
c1cc2nc(CCCc3nc4ccc(C5=N[C@H]6CCCC[C@H]6N5)cc4[nH]3)[nH]c2cc1C1=N[C@@H]2CCCC[C@@H]2N1 [TCMDC-137234]	-8.612%
COc1cccc(CNC[C@@H](O)[C@H](Cc2ccccc2)NC(=O)c2cc3c4c(c2)c(C(C)C)cn4CCS(=O)(=O)N3C)c1 [TCMDC-135536]	25%
Cc1cccc(Nc2nc(C)cc(N3CCCN(CC4CCCCC4)CC3)n2)c1 [TCMDC-137025]	-12.77%
CCn1cnc2c(N3CCCC3=O)cc(C(=O)N[C@@H](Cc3ccccc3)[C@H](O)CNC3CCCCC3)cc21 [TCMDC-135231]	-30.5%
CCOc1cc(O)c(-c2nc(N)ncc2-c2ccc3c(c2)OCCO3)cc1CC [TCMDC-125234]	11.3%
CN1CCN(Cc2c(O)ccc3c(=O)c(Oc4ccc(C(C)(C)C)cc4)c(C(F)(F)F)oc23)CC1 [TCMDC-125699]	17.84%
Cc1ccc(NC(=O)c2ccc(Cl)cc2)cc1-c1ccc(C(=O)Nc2ccncc2)cc1 [TCMDC-133698]	-1.939%
Cc1ccc2nc(N(CCCn3ccnc3)C(=O)C=Cc3cccs3)sc2c1 [TCMDC-124927]	1.025%
O=C(Nc1cccc(-c2csc(-c3nc4ccccc4[nH]3)c2)c1)c1ccncc1 [TCMDC-132402]	13.78%
COc1cccc(NC(=O)c2cc(Br)cc(N3CCN(c4ccncc4)CC3)c2)c1 [TCMDC-135146]	1.077%
O=C(Nc1cccc(CN2CCCN(Cc3cccc(O)c3)CC2)c1)c1ccc(-c2ccccc2)cc1 [TCMDC-141848]	31.74%
CC1CCCN(C(=O)c2cc(-c3ccccn3)nc3c(Cl)cccc23)C1 (stereo not drawn) [TCMDC-125218]	20.47%

Reference: article PMC4552634, “A New Set of Chemical Starting Points with Plasmodium falciparum Transmission-Blocking Potential for Antimalarial Drug Discovery” (PLoS ONE, 2015)
